Reference: publication PMC5540273 (PLoS ONE, 2017)

Tested on: MAP3K15
Details: concentration: 1 μM, replicates: in singlicate; n = 1
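Note: KINOMEscan kinase panel screen.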

Q: For `COc1ccc(Nc2nccc(NCCNC(=O)c3cc4ccccc4s3)n2)cc1` [GSK1379896], which “%Inh” value is on record?
A: Its value is 0%.

Q: `Clc1ccc(-c2nn3ncccc3c2-c2ccnc(Nc3ccc4c(c3)OCCO4)n2)cc1` [GW829116] was tested. Which “%Inh” value did it give?
A: The value was 0%.

Q: Which “%Inh” value does the source give for `O=C(Nc1cccc(-c2nn3ncccc3c2-c2ccnc(Nc3ccccc3)n2)c1)c1c(F)cccc1F` [GSK198271] here?
A: Its value is 0%.

Q: With `Nc1ncc(-c2ccc3nccc(-c4ccncc4)c3c2)cc1S(=O)(=O)N1CCOCC1` [GSK1627798] as the compound, how does the “%Inh” value read?
A: Its value is 0%.

Q: With `Cl.c1ccc(-c2ccc3c(Nc4ccc5[nH]ccc5c4)ccnc3c2)nc1` [GW440138] as the compound, how does the “%Inh” value read?
A: Its value is 0%.

Q: Which “%Inh” value does the source give for `COc1cccc(C2=C(Nc3ccc(Cl)c(C(=O)O)c3)C(=O)NC2=O)c1` [SB-390769] here?
A: The value was 24%.

Q: Which “%Inh” value does the source give for `O=C(Nc1n[nH]c2cc(-c3ccoc3)ccc12)C1CC1` [SB-738481] here?
A: The value was 10%.

Q: Which “%Inh” value does the source give for `CCS(=O)(=O)c1ccc(OC)c(Nc2nccc(-c3c(-c4cccc(NC(=O)c5c(F)cccc5F)c4)nn4ncccc34)n2)c1` [GSK326180] here?
A: Its value is 0%.

Q: `CN(c1ccc(NC(=O)Nc2cc(C(F)(F)F)ccc2F)cc1)c1ccnc(Nc2ccc(S(N)(=O)=O)cc2)n1` [GW809893] was tested. Which “%Inh” value did it give?
A: The value was 0%.

Q: For `Oc1cc(Nc2ccnc3cc(I)ccc23)ccc1F` [GW552771], which “%Inh” value is on record?
A: Its value is 11%.

Q: For `CC(=O)N1CCN(c2ccc(Nc3nccc(-c4sc(C(C)C)nc4-c4cccc(NS(=O)(=O)c5cccc(Cl)c5)c4)n3)cn2)CC1` [GSK1660437], which “%Inh” value is on record?
A: The value was 16%.

Q: `Cn1cc(-c2ccc3c(c2)CCN3C(=O)Cc2cccc(Cl)c2)c2c(N)ncnc21` [GSK2606590] was tested. Which “%Inh” value did it give?
A: Its value is 17%.
